# From PMC7862700, “An all-to-all approach to the identification of sequence-specific readers for epigenetic DNA modifications on cytosine”
# Assays:
# Assay in all cases: DAPPL (digital affinity profiling via proximity ligation, sequencing); 10 mM Tris-HCl pH 7.5, 50 mM NaCl, 1 mM DTT, 4% glycerol, room temperature, 30 min; GST-TFs on glutathione beads, 16-mer random dsDNA library, 0.1% formaldehyde crosslink after washing; high values mean tight binding
# FLI1 = molecular target: T1, FLI1 (Homo sapiens, UniProt Q01543 1-452); settings: protein: recombinant; tags: N-terminal GST; dsDNA, one strand shown
# T1 sequence: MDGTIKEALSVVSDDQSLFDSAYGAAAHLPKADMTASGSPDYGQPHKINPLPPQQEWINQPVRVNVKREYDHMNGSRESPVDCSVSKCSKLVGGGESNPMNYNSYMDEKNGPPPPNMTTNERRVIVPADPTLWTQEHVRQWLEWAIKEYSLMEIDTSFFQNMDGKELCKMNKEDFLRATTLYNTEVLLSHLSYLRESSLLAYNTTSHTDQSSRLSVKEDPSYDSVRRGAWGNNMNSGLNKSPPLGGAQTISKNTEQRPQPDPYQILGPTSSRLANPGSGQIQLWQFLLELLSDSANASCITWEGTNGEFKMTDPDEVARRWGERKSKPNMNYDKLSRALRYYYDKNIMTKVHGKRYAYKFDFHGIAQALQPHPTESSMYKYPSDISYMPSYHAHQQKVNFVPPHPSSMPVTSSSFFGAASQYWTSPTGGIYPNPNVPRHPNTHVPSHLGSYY
# Method in brief: (§1)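 GST fusions of human transcription factors were expressed in yeast and captured with glutathione beads. Once given DNA barcodes and pooled alongside a tag-only sample, they were incubated for 30 min at room temperature with 200 nmole of a random double-stranded 16-mer DNA library in Tris/NaCl/DTT/glycerol buffer, then washed, crosslinked (0.1% formaldehyde), proximity-ligated, PCR-amplified and sequenced on an Illumina NextSeq500. The binding signal of each hexamer is its read frequency for a factor divided by its frequency for the tag-only sample.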
# ELK1 = molecular target: T2, ELK1 (Homo sapiens, UniProt P19419 1-428); settings: protein: recombinant; tags: N-terminal GST; dsDNA, one strand shown
# T2 sequence: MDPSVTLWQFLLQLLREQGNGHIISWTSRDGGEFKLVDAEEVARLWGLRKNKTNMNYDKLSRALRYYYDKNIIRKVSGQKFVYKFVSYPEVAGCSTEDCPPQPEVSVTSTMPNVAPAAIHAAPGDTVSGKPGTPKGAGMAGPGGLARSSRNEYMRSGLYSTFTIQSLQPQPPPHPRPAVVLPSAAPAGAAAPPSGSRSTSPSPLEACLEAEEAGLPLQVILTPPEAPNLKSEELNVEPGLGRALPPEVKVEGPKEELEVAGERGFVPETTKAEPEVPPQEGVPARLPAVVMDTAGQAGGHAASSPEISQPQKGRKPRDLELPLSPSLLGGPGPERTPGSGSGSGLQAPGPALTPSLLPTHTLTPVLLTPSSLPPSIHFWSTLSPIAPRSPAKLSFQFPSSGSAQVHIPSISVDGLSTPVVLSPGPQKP
# Method in brief: as §1
# GABPA = molecular target: T3, GABPA (Homo sapiens, UniProt Q06546 1-454); settings: protein: recombinant; tags: N-terminal GST; dsDNA, one strand shown
# T3 sequence: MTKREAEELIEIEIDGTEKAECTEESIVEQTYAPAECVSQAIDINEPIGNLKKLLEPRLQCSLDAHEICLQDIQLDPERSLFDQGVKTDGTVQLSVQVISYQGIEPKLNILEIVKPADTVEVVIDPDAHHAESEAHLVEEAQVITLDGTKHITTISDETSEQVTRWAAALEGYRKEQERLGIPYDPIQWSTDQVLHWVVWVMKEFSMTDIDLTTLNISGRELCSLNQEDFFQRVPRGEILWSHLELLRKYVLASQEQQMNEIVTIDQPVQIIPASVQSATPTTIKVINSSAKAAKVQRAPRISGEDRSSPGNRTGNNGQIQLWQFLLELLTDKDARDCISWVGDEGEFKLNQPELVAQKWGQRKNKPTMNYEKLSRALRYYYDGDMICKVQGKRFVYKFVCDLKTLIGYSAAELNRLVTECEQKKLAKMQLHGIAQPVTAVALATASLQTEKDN
# Method in brief: as §1
# ERG = molecular target: T4, ERG (Homo sapiens, UniProt P11308 1-479); settings: protein: recombinant; tags: N-terminal GST; dsDNA, one strand shown
# T4 sequence: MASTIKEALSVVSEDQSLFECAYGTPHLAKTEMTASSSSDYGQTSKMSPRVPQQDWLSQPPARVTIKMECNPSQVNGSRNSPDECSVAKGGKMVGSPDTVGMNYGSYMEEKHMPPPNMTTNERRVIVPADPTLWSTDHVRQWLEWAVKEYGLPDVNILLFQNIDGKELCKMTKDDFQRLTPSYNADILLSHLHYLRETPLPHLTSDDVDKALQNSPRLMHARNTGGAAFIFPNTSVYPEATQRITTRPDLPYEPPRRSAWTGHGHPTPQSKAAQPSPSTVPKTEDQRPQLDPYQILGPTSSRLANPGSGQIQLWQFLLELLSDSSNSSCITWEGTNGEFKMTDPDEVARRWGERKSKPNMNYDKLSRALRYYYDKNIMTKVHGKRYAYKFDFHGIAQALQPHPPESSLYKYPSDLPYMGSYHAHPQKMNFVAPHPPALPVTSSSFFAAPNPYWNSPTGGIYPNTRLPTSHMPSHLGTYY
# Method in brief: as §1
# ELF1 = ELF1 (Homo sapiens, UniProt P32519 1-619); settings: protein: recombinant; tags: N-terminal GST; dsDNA, one strand shown
# ELF1, sequence (P32519 whole entry): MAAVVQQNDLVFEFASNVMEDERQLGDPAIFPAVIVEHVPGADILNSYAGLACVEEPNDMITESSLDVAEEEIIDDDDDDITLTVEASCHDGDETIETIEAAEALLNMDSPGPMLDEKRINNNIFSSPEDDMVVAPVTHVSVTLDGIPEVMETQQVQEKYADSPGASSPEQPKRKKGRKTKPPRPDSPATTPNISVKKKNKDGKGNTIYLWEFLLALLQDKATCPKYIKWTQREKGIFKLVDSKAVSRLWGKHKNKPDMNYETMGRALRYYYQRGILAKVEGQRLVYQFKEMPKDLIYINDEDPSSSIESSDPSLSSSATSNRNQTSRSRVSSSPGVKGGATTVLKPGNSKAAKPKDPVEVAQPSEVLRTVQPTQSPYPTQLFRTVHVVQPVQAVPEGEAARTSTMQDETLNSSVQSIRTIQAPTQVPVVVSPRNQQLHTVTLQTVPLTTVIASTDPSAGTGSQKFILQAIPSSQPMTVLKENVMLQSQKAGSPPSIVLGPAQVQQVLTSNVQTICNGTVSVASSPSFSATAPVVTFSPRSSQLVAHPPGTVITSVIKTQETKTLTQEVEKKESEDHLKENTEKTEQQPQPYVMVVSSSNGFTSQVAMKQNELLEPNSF
# Method in brief: as §1
# EHF = molecular target: T5, EHF (Homo sapiens, UniProt Q9NZC4 1-300); settings: protein: recombinant; tags: N-terminal GST; dsDNA, one strand shown
# T5 sequence: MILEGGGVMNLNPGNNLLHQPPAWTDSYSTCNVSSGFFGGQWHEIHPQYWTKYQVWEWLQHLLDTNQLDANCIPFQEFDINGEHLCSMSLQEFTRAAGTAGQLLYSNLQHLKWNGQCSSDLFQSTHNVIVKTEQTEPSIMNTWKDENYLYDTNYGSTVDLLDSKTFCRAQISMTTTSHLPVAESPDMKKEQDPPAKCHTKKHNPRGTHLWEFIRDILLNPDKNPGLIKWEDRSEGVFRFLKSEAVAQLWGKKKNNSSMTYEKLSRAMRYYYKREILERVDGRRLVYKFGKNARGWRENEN
# Method in brief: as §1
# SPI1 = SPI1 (Homo sapiens, UniProt P17947 1-270); settings: protein: recombinant; tags: N-terminal GST; dsDNA, one strand shown
# Method in brief: as §1
# SPIB = SPIB (Homo sapiens, UniProt Q01892 1-262); settings: protein: recombinant; tags: N-terminal GST; dsDNA, one strand shown
# SPIB, sequence (Q01892 whole entry): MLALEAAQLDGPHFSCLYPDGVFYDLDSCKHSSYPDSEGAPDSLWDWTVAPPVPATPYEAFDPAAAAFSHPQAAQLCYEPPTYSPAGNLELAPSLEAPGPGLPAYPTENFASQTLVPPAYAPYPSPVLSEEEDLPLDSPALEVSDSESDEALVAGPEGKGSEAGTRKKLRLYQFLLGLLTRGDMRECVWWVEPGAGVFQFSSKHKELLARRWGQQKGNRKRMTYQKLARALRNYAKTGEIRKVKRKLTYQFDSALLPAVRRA
# Method in brief: as §1
# ELK3 = molecular target: T6, ELK3 (Homo sapiens, UniProt P41970 1-407); settings: protein: recombinant; tags: N-terminal GST; dsDNA, one strand shown
# T6 sequence: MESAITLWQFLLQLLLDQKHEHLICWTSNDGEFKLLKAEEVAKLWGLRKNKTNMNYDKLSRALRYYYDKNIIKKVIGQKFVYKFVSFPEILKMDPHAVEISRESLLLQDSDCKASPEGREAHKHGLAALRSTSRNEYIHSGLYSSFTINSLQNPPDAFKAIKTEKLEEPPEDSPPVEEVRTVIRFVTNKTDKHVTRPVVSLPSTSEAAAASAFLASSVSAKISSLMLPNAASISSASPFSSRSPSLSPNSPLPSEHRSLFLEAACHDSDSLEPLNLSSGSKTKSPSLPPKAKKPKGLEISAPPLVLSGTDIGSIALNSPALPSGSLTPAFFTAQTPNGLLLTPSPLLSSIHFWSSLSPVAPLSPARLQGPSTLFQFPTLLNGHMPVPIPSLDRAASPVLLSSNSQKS
# Method in brief: as §1
# FEV = molecular target: T7, FEV (Homo sapiens, UniProt Q99581 1-238); settings: protein: recombinant; tags: N-terminal GST; dsDNA, one strand shown
# T7 sequence: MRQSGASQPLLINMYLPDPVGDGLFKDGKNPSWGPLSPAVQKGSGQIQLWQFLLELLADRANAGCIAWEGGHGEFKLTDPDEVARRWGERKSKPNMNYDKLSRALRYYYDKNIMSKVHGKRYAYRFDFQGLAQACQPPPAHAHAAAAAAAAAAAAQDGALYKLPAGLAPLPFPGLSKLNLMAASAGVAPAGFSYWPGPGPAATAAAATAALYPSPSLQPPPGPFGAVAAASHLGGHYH
# Method in brief: as §1
# ETV5 = ETV5 (Homo sapiens, UniProt P41161 1-510); settings: protein: recombinant; tags: N-terminal GST; dsDNA, one strand shown
# ETV5, sequence (P41161 whole entry): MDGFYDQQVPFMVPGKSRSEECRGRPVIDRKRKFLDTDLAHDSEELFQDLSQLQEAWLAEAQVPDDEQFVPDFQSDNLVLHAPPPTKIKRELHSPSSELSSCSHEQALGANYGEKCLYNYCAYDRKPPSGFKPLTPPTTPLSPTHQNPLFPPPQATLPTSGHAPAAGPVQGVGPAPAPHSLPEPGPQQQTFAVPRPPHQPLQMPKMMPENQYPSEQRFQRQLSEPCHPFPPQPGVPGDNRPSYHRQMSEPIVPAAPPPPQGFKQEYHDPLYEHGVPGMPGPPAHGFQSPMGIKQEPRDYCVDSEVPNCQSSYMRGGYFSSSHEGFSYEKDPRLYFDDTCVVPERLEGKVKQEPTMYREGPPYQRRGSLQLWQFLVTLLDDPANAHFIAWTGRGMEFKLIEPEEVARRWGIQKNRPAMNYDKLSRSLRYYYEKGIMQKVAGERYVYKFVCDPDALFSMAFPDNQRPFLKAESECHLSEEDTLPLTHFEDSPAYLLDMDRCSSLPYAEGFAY
# Method in brief: as §1
# HSF1 = HSF1 (Homo sapiens, UniProt Q00613 1-529); settings: protein: recombinant; tags: N-terminal GST; chain copies: 3; dsDNA, one strand shown
# HSF1, sequence (Q00613 whole entry): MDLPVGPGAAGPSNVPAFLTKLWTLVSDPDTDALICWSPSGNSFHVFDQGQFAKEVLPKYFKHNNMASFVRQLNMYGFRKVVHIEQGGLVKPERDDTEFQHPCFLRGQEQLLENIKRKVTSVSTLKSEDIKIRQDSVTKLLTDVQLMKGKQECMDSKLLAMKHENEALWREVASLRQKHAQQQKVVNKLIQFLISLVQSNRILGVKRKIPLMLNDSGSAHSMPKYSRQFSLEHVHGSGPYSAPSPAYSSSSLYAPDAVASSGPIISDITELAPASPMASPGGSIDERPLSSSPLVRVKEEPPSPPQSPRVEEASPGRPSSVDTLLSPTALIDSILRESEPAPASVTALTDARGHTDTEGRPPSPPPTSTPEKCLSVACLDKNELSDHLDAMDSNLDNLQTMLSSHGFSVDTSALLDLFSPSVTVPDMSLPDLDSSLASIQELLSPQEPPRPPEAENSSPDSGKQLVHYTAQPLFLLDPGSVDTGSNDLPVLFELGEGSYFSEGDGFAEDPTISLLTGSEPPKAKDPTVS
# Method in brief: as §1
# SPIC = molecular target: T8, SPIC (Homo sapiens, UniProt Q8N5J4 1-248); settings: protein: recombinant; tags: N-terminal GST; dsDNA, one strand shown
# T8 sequence: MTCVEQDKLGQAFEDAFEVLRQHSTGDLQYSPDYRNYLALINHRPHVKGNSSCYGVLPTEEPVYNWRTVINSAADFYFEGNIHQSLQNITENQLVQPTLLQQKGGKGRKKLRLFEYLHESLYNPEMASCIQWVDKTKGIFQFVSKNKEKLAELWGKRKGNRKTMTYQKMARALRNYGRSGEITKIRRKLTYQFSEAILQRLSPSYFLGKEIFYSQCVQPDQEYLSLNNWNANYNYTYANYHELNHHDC
# Method in brief: as §1
# ELF4 = ELF4 (Homo sapiens, UniProt Q99607 1-663); settings: protein: recombinant; tags: N-terminal GST; dsDNA, one strand shown
# ELF4, sequence (Q99607 whole entry): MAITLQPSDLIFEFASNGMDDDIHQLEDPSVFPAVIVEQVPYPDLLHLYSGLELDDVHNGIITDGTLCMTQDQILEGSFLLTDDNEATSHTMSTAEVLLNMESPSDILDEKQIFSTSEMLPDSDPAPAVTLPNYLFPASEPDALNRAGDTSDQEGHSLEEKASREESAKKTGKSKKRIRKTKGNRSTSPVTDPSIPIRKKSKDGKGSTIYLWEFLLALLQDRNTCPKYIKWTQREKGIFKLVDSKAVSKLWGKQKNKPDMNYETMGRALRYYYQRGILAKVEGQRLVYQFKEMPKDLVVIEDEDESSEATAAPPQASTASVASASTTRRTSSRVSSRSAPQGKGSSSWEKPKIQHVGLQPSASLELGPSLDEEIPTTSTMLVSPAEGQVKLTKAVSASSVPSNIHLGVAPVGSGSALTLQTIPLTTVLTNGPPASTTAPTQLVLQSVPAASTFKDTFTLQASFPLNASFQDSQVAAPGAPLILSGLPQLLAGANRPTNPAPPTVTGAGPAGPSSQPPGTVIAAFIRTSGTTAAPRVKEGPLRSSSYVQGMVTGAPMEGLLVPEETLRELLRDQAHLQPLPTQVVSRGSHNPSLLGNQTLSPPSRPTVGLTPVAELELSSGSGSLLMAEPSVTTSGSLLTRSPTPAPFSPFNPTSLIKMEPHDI
# Method in brief: as §1
# ELK4 = molecular target: T9, ELK4 (Homo sapiens, UniProt P28324-2 1-405); settings: protein: recombinant; tags: N-terminal GST; dsDNA, one strand shown
# T9 sequence: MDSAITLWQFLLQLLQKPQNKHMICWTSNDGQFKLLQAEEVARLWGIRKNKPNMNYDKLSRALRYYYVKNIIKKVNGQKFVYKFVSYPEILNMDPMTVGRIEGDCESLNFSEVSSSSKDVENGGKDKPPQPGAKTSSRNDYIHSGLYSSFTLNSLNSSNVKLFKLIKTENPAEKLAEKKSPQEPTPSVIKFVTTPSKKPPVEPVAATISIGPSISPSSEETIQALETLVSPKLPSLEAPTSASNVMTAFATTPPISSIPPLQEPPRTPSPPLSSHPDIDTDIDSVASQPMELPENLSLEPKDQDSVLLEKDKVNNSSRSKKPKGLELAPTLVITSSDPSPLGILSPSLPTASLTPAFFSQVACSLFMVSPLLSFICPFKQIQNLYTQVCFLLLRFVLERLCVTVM
# Method in brief: as §1
# ETV2 = molecular target: T10, ETV2 (Homo sapiens, UniProt O00321 1-342); settings: protein: recombinant; tags: N-terminal GST; dsDNA, one strand shown
# T10 sequence: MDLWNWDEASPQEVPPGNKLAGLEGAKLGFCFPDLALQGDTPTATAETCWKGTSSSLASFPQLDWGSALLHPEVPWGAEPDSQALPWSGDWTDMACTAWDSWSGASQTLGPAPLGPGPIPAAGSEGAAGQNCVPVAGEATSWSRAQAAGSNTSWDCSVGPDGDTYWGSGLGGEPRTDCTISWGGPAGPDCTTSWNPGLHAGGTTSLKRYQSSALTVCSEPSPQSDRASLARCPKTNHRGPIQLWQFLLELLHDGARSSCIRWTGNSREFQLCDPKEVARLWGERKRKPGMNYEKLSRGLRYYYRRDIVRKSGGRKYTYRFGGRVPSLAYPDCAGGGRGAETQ
# Method in brief: as §1
# ELF3 = molecular target: T11, ELF3 (Homo sapiens, UniProt P78545 1-371); settings: protein: recombinant; tags: N-terminal GST; dsDNA, one strand shown
# T11 sequence: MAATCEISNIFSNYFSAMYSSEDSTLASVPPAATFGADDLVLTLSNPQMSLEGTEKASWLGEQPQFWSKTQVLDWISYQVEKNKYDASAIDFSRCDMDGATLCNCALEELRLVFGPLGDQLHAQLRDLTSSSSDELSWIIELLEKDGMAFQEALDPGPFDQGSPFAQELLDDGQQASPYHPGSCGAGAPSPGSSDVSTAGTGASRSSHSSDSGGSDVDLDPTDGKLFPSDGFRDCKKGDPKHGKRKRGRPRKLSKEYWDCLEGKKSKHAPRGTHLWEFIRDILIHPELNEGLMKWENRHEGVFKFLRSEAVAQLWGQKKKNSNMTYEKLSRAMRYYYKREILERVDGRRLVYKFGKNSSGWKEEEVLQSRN
# Method in brief: as §1
# CRX = CRX (Homo sapiens, UniProt O43186 1-299); settings: protein: recombinant; tags: N-terminal GST; dsDNA, one strand shown
# CRX, sequence (O43186 whole entry): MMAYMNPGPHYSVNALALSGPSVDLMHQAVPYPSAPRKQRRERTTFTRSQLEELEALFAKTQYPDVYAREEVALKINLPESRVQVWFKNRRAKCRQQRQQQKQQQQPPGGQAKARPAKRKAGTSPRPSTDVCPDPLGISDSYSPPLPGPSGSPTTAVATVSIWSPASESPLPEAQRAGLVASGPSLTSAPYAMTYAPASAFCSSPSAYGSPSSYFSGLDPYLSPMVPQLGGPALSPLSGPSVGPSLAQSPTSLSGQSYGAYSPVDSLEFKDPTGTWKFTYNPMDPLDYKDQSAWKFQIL
# Method in brief: as §1
# ETV1 = ETV1 (Homo sapiens, UniProt P50549 1-477); settings: protein: recombinant; tags: N-terminal GST; dsDNA, one strand shown
# ETV1, sequence (P50549 whole entry): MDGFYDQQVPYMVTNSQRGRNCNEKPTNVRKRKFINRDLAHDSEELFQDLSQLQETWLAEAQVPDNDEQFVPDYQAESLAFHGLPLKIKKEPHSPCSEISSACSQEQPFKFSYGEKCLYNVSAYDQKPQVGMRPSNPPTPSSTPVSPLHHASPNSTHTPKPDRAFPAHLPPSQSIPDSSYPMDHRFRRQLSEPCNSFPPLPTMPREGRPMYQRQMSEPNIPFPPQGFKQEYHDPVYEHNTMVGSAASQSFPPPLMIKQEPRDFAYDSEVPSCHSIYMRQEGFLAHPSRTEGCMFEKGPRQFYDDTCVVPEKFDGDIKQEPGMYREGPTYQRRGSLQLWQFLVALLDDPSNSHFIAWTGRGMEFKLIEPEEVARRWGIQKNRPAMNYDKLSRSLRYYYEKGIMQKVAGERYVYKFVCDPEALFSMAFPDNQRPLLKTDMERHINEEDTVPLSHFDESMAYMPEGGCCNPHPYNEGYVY
# Method in brief: as §1
sequence,measurement,setting,value
TCTACA,binding signal,FLI1,"1.12 fold enrichment (6-mer frequency, TF over GST control)"
same,binding signal,ELK1,"1.17 fold enrichment (6-mer frequency, TF over GST control)"
same,binding signal,GABPA,"1.19 fold enrichment (6-mer frequency, TF over GST control)"
same,binding signal,ERG,"1.23 fold enrichment (6-mer frequency, TF over GST control)"
same,binding signal,ELF1,"1.28 fold enrichment (6-mer frequency, TF over GST control)"
same,binding signal,EHF,"1.25 fold enrichment (6-mer frequency, TF over GST control)"
same,binding signal,SPI1,"1.14 fold enrichment (6-mer frequency, TF over GST control)"
same,binding signal,SPIB,"1.18 fold enrichment (6-mer frequency, TF over GST control)"
same,binding signal,ELK3,"1.23 fold enrichment (6-mer frequency, TF over GST control)"
same,binding signal,FEV,"1.2 fold enrichment (6-mer frequency, TF over GST control)"
same,binding signal,ETV5,"1.18 fold enrichment (6-mer frequency, TF over GST control)"
same,binding signal,HSF1,"1.39 fold enrichment (6-mer frequency, TF over GST control)"
same,binding signal,SPIC,"1.44 fold enrichment (6-mer frequency, TF over GST control)"
same,binding signal,ELF4,"1.15 fold enrichment (6-mer frequency, TF over GST control)"
same,binding signal,ELK4,"1.17 fold enrichment (6-mer frequency, TF over GST control)"
same,binding signal,ETV2,"1.18 fold enrichment (6-mer frequency, TF over GST control)"
same,binding signal,ELF3,"1.22 fold enrichment (6-mer frequency, TF over GST control)"
same,binding signal,CRX,"1.17 fold enrichment (6-mer frequency, TF over GST control)"
same,binding signal,ETV1,"1.16 fold enrichment (6-mer frequency, TF over GST control)"
